Reference: PubChem BioAssay (NCATS)
Inconclusive results are not listed. The source made the active and inactive calls. Unless noted, calls come from the whole dose curve; as a rule, active = well fitted curve in either direction with a large enough effect (not every such curve was filed as active); inconclusive = small, poorly fitted or top-dose-only effect, or another doubt; inactive = flat fitted curve, though single readings scatter.

Experiments:
[1] = molecular target: Lysosomal acid glucosylceramidase (Homo sapiens) (UniProt P04062); assay: Glucocerebrosidase-p2 (AID 348; in the data active = potency below about 10 µM; note: potency is the fitted concentration of half-maximal effect); settings: purified GBA, blue fluorogenic substrate, 40 min
Method in brief: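 Normal human glucocerebrosidase (0.2 nM) with blue fluorogenic substrate (80 uM final) in citrate/phosphate pH 5.9 with 10mM sodium taurocholate, 0.01% tween-20; 40 min RT, NaOH/glycine stop; fluorescence Ex 365/Em 440; AC50 from a titration from 0.6 nM upwards.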

[2] = AP1 Signaling Pathway (AID 357); settings: ME-180 AP-1-bla reporter, EGF-induced, beta-lactamase ratio, 5 h; at 7.69 µM (top of the series) unless noted;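 note: ME-180 reporter cells stimulated with EGF at its EC50 level; % is set by controls: 0 for no effect and ±100 for the full control effect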
Method in brief: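 Beta-lactamase reporter under AP-1 response element, ME-180 background. Stimulus: EC50 EGF. Compound exposure 5 h, 37 °C. Detection: CCF4, 2.5 h RT, 460/530 nm. Values: AC50 from titration.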

[3] = molecular target: Cytochrome P450 1A2 (Homo sapiens) (UniProt P05177); assay: p450-cyp1a2 (AID 410; calls by dose curve; note: potency is the fitted concentration of half-maximal effect;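 for activity change, negative = inhibition: -100% = full effect of reference inhibitor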); settings: recombinant CYP1A2, luciferin-ME demethylation, luminescence; series mostly up to 57 µM
Method in brief: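 Luminescent demethylation readout: Luciferin-ME (100uM, equal to Km) turned over by 20nM CYP1A2 for 60 min at room temperature after NADPH regeneration addition, following 10 min compound preincubation. Normalization used 57 uM furafylline as full inhibition.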

[4] = NFAT Signaling Pathway (AID 444); settings: Jurkat NFAT-bla M1, carbachol, beta-lactamase ratio, 5 h; at 7.69 µM (top of the series) unless noted;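 note: carbachol stimulus at about its EC50 of 1 µM final; % is set by controls: 0 for no effect and ±100 for the full control effect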
Method in brief: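 Read-out: CCF4 FRET ratio (460 nm/530 nm) after 1 h RT dye loading, used for %activity and AC50 from titration series. Cells: Jurkat NFAT-β-lactamase/M1 line, treated with compound plus 1 uM carbachol for 5 h, 37 °C.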

[5] = Stat Signaling Pathway (AID 446); settings: ME-180 SIE beta-lactamase reporter, IL-6 stimulated, 5 h; at 7.69 µM (top of the series) unless noted;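 note: ME-180 cervical cancer cells given 40 pM IL-6 alongside compound; SIE-controlled beta-lactamase reporter measured as 460/530 nm FRET emission ratio; % is set by controls: 0 for no effect and ±100 for the full control effect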
Method in brief: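 Emission at 460 and 530 nm (excitation 405 nm) reports SIE-controlled beta-lactamase in ME-180 cells. Cells received compound with 40 pM IL-6 for 5 hrs at 37 C; data scaled between 300 pM IL-6 and 125 nM JAK-inhibitor controls.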

[6] = molecular target: Glucocorticoid receptor (Homo sapiens) (UniProt P04150); assay: GR-GFP Redistribution (AID 450;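 active = compounds whose dose series gives a full or clear partial fitted curve of increased nuclear translocation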; note: potency is the fitted concentration of half-maximal effect); settings: U2OS GR-GFP nuclear translocation, laser cytometry, 2 h
[7] = molecular target: Glucocorticoid receptor (Homo sapiens) (UniProt P04150); assay: GR-EFC Redistribution (AID 451; calls by dose curve; note: potency is the fitted concentration of half-maximal effect); settings: CHO-K1 GR-EFC translocation, beta-gal luminescence, 2 h
Method in brief: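 Translocation of GR-ED fusion to nuclear EA restores b-gal, read by luminescence after 1 h room-temperature detection. Engineered CHO-K1 biosensor cells, 1,000/well, exposed 2 h at 37 C to titrations up to 46 uM final.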

[8] = molecular target: Mitogen-activated protein kinase 10 (Mus musculus) (UniProt Q61831); assay: JNK3 AlphaScreen Assay (AID 530); settings: JNK3 lysate, c-Jun phosphorylation; series mostly up to 57.1 µM;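 note: kinase came from lysate of stimulated human HepG2 cells; signal reports phosphorylation of biotinylated GST-cJun 1-79 at Ser73 with 10 µM ATP; % is set by controls: 0 for no effect and ±100 for the full control effect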
Method in brief: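 qHTS titrations with 15 min compound pre-incubation before adding ATP (10 uM final). Read-out: AlphaScreen of Ser73-phosphorylated biotin-GST-cJun using HepG2 lysate JNK3 activated by IL-1β and TNFα.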

[9] = molecular target: 3',5'-cyclic-AMP phosphodiesterase 4B (Homo sapiens) (UniProt Q07343); assay: qHTS Assay for Inhibitors of PDE-IV (AID 607; active = well fitted activation curve with a large enough effect in the main read-out, with a control signal flat, not every such curve was filed as active; note: % of control where 0% means no effect); settings: HEK293 ACTOne CNG channel cells, membrane potential fluorescence; series mostly up to 22.9 µM
Method in brief: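 The readout is membrane depolarisation from a cAMP-sensing CNG channel, detected with a potential dye at ex 535/em 590. Cells were HEK293-derived (endogenous PDE-IV) at 1000 cells/well, titrated up to 22.9 uM final.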

[10] = molecular target: Cytochrome P450 3A4 (Homo sapiens) (UniProt P08684); assay: qHTS Assay for Inhibitors and Substrates of Cytochrome P450 3A4 (AID 884; active = well fitted curve in the direction sought with a large enough effect; an effect the other way counts as inactive or inconclusive; note: nearly all actives have a fitted effect of over 50% in size; note: potency is the fitted concentration of half-maximal effect); settings: recombinant CYP3A4, Luciferin-PPXE luminescence; series mostly up to 57.1 µM
Method in brief: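 Luminescent readout of luciferin produced by CYP3A4 (20 nM) dealkylation of Luciferin-PPXE, 25 uM (its KM). NADPH-driven reaction ran 60 min at RT after 10 min compound preincubation; data scaled to 57 uM ketoconazole as 100% inhibition.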

[11] = Primary qHTS for small molecule stabilizers of the endoplasmic reticulum resident proteome: Secreted ER Calcium Modulated Protein (SERCaMP) assay (AID 1508630; active = well fitted curve in the direction sought with a large enough effect; an effect the other way counts as inactive or inconclusive; note: % is set by controls: 0 for no effect and ±100 for the full control effect); settings: SH-SY5Y GLuc-SERCaMP (Gaussia luciferase released on ER calcium loss) secretion, thapsigargin, luminescence; series mostly up to 38.4 µM
Method in brief: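 The SH-SY5Y reporter protocol was run at 3 concentrations up to 38.3 uM (primary) or 11 concentrations (follow-up): 16 h compound, 100 nM thapsigargin for 4 h, then extracellular luciferase luminescence.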

[12] = Confirmation and Secondary Assay for Modulators of Hemoglobin Beta Chain Splicing at IVS2 654 locus (AID 910; active = well fitted curve in the direction sought with a large enough effect; an effect the other way counts as inactive or inconclusive;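 note: HeLa cells stably carrying EGFP split by mutant beta-globin IVS2-654 intron; per-well total GFP intensity by laser scanning cytometry after 2-day treatment; % of control where 0% means no effect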); settings: HeLa EGFP-654 splicing reporter, GFP fluorescence, 48 h; series mostly up to 38.3 µM
Method in brief: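 Readout: per-well total peak green fluorescence (488 nm ex, 500–520 nm em) from objects 5–250 µm, reflecting correct splicing of an EGFP-654 reporter. Compounds were applied for 2 days at 37 °C to overnight-plated HeLa EGFP-654 cells; controls were DMSO and 500 nM IVS2-654 PNA.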

[13] = Confirmation and Secondary Assay for Modulators of Hemoglobin Beta Chain Splicing at IVS2 705 locus (AID 930; active = well fitted curve in the direction sought with a large enough effect; an effect the other way counts as inactive or inconclusive;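 note: HeLa cells stably expressing the EGFP-705 splicing reporter; GFP fluorescence per well restored by corrected splicing of the IVS2-705 intron in EGFP; % of control where 0% means no effect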); settings: HeLa EGFP-705 splicing reporter, GFP fluorescence, 48 h; series mostly up to 38.3 µM
Method in brief: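 Assay measures total GFP intensity per well in HeLa EGFP-705 cells after 2 days with compound; mis-splicing normally truncates EGFP, so fluorescence indicates corrected splicing.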

[14] = molecular target: Ubiquitin carboxyl-terminal hydrolase 1 (Homo sapiens) (UniProt O94782); assay: Inhibitors of USP1/UAF1: Pilot qHTS (AID 504865; active = well fitted curve in the direction sought with a large enough effect; an effect the other way counts as inactive or inconclusive;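 note: rhodamine fluorescence freed from ubiquitin-rhodamine substrate followed over time; top concentration of the series differs between compounds; % is set by controls: 0 for no effect and ±100 for the full control effect; nearly all actives have a fitted effect of over 35% in size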); settings: purified USP1/UAF1, Ub-rhodamine cleavage fluorescence; series mostly up to 54.9 µM
Method in brief: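 1nM USP1/UAF1 + cpd, 15 min RT; start w/ Ub-Rho 150nM final; kinetic FL 480/540 nm, 6 reads q60 s. Buffer 50mM HEPES pH 7.8, 0.5mM EDTA, 1mM TCEP, 0.01% Tween-20, 0.1 mg/ml BSA.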

[15] = molecular target: Cytochrome P450 3A4 (Homo sapiens) (UniProt P08684); assay: qHTS Assay for Activators of Cytochrome P450 3A4 (AID 885; active = well fitted curve in the direction sought with a large enough effect; an effect the other way counts as inactive or inconclusive; note: nearly all actives have a fitted effect of over 65% in size); settings: recombinant CYP3A4, Luciferin-PPXE luminescence, 60 min; series mostly up to 57.1 µM
Method in brief: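 Activators are scored by enhanced luminescence from CYP3A4 conversion of luciferin-PPXE (25uM, equal to KM) to luciferin, after 60 min at RT with an NADPH-regenerating system.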

[16] = molecular target: Cytochrome P450 2C9 (Homo sapiens) (UniProt P11712); assay: qHTS Assay for Inhibitors and Substrates of Cytochrome P450 2C9 (AID 883; active = well fitted curve in the direction sought with a large enough effect; an effect the other way counts as inactive or inconclusive; note: potency is the fitted concentration of half-maximal effect; nearly all actives have a fitted effect of over 60% in size); settings: recombinant CYP2C9, luciferin-H luminescence, 60 min; series mostly up to 57.1 µM
Method in brief: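 Luminescent read-out of deoxyluciferin hydroxylation, normalized to 57uM sulphaphenazole (AC100). Reaction: 10nM enzyme, 100uM Luciferin-H (equal to KM), 25mM KPO4, 10 min compound preincubation, then 60 min with NADPH regeneration, both at 37C.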

[17] = qHTS Assay for Identification of Small Molecule Agonists for Hypoxia Response Element Signaling Pathway (AID 914; active = well fitted activation curve with a large enough effect in the signal ratio, with a control signal flat, not every such curve was filed as active; the % refers to the signal ratio; note: potency is the fitted concentration of half-maximal effect); settings: ME-180 (cervical carcinoma) HRE-bla reporter, beta-lactamase ratio, CoCl2, 17 h; activation: hits give high values
Method in brief: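 Compounds in a titration series were added to ME-180 reporter cells alongside an EC50 level of CoCl2. After 17 hours, beta-lactamase activity was read as the 460nm/530nm emission ratio of CCF4, giving AC50 values.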

Sequence of 3',5'-cyclic-AMP phosphodiesterase 4B (Homo sapiens) (Q07343 whole entry, looked up): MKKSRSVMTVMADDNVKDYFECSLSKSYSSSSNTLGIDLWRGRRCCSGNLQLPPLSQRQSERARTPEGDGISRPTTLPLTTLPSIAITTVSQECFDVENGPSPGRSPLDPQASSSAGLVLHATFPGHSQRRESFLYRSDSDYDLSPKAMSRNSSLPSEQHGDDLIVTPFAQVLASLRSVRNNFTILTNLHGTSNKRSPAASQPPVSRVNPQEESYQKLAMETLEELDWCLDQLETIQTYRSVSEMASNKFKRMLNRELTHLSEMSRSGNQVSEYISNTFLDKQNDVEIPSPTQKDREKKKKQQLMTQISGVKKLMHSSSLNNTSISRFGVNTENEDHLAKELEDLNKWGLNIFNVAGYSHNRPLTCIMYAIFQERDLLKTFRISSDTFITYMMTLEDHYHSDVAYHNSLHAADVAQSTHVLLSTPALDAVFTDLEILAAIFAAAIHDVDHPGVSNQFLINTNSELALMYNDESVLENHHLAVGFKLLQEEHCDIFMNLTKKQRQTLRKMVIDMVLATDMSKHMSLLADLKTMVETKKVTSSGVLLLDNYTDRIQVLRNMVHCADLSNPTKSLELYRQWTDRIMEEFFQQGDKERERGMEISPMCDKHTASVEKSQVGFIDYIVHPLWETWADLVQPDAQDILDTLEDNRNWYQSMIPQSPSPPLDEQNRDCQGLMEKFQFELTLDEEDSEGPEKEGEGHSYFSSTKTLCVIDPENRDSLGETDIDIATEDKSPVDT
Sequence of Lysosomal acid glucosylceramidase (Homo sapiens) (P04062 whole entry, looked up): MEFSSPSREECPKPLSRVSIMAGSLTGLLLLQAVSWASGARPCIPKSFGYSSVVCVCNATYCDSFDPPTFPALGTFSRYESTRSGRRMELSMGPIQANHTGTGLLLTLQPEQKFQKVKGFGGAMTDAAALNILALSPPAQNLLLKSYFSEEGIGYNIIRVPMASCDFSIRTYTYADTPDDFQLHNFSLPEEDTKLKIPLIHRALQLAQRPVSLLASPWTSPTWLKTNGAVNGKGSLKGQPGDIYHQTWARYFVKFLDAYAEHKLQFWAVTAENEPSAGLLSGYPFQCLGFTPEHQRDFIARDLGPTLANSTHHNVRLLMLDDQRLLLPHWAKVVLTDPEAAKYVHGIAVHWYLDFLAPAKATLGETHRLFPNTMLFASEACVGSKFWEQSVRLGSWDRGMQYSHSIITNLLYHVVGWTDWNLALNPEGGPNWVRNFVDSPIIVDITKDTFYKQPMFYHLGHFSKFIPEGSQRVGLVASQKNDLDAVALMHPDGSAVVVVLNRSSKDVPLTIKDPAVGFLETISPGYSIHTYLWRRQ
Sequence of Glucocorticoid receptor (Homo sapiens) (P04150 whole entry, looked up, the tested form may be a part): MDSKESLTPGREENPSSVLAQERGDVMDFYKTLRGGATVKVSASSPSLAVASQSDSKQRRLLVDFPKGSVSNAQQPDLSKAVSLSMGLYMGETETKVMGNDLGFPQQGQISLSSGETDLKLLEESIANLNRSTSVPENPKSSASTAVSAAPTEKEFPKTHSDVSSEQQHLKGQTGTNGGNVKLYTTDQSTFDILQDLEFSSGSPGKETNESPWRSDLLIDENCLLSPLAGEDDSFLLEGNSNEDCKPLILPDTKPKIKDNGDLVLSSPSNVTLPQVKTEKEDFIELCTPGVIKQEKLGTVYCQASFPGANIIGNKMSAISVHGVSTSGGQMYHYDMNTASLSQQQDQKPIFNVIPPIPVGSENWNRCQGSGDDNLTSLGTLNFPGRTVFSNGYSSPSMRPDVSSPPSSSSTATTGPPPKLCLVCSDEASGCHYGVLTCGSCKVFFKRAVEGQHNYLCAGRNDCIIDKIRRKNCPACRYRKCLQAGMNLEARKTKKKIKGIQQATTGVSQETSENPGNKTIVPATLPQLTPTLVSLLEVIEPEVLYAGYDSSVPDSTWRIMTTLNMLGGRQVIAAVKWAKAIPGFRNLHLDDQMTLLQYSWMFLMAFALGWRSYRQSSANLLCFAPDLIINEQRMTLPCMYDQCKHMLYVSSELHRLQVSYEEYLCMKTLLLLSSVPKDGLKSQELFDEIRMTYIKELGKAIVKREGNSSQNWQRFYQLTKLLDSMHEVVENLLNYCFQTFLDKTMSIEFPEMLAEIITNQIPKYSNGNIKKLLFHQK
Sequence of Ubiquitin carboxyl-terminal hydrolase 1 (Homo sapiens) (O94782 whole entry, looked up): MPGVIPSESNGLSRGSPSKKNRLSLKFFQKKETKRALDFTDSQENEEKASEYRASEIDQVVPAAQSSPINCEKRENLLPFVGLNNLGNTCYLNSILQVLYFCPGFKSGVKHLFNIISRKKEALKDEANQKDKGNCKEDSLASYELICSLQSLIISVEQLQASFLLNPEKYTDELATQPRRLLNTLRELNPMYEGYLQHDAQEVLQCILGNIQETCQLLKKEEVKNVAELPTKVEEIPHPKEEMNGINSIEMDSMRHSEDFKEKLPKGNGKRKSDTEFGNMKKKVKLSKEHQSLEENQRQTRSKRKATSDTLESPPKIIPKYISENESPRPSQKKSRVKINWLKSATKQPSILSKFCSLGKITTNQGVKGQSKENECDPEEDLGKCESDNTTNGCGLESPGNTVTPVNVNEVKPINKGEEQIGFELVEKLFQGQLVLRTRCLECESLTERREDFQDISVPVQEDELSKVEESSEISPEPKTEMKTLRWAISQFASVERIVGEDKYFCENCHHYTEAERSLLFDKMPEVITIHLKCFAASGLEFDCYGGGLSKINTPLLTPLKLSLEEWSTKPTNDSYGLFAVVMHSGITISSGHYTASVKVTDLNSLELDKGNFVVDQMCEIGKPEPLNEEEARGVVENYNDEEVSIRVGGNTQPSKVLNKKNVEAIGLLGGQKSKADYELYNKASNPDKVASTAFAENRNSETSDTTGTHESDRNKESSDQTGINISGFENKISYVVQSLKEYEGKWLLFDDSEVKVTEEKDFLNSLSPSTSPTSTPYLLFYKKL
Sequence of Cytochrome P450 1A2 (Homo sapiens) (P05177 whole entry, looked up): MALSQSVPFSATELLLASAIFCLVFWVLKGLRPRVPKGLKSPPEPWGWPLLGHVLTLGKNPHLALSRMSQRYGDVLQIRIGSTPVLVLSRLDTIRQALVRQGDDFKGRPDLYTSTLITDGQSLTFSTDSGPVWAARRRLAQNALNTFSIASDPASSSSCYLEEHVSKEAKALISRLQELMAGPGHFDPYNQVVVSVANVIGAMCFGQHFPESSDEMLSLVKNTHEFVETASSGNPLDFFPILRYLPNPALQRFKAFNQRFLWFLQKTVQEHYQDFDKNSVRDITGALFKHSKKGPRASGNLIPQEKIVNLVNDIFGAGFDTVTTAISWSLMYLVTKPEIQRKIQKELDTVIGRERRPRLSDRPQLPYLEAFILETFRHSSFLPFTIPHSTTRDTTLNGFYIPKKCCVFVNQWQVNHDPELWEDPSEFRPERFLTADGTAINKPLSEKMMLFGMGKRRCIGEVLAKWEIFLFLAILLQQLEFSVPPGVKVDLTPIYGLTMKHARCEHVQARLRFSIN
Sequence of Cytochrome P450 3A4 (Homo sapiens) (P08684 whole entry, looked up): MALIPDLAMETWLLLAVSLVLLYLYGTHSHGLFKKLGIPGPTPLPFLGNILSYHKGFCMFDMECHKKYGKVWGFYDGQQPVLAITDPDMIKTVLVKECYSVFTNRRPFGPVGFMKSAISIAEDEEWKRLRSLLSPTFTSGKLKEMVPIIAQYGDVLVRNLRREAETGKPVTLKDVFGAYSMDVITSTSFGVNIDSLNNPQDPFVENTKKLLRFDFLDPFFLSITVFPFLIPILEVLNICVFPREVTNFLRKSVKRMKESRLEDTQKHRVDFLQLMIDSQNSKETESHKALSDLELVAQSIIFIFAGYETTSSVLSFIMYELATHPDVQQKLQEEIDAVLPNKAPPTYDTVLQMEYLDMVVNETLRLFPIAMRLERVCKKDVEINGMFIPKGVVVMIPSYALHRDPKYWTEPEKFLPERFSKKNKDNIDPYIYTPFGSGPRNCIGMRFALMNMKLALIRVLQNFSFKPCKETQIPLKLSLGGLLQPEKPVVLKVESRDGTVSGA
Sequence of Cytochrome P450 2C9 (Homo sapiens) (P11712 whole entry, looked up): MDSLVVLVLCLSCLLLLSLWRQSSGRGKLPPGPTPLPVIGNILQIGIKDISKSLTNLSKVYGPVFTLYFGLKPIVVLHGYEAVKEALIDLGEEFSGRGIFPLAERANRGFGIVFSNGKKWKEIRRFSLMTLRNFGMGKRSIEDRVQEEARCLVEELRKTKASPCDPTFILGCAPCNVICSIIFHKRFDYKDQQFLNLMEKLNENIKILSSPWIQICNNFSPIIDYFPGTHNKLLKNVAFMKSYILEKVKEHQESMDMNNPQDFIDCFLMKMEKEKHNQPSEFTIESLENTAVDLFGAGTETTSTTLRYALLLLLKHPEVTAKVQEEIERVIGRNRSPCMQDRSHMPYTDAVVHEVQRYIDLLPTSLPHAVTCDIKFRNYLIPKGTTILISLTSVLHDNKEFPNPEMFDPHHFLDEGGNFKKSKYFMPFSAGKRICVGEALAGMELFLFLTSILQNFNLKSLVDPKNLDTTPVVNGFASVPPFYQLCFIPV

Cn1c(=O)c(-c2ccc(F)cc2)nc2cnc(Oc3ccccc3)nc21
inactive: Potency [1] > 11.4 µM | activity change, negative = inhibition [2] 14.3% | activity change, negative = inhibition [4] 5.5% | activity, negative = inhibition [5] -0.989% | Potency [6] > 9.22 µM | Potency [7] > 46 µM | Potency [8] | Potency [9] | Potency [10] | outcome [11]
active: Potency [3] 0.316 µM

CCNc1ncc2nc(-c3ccc(F)cc3)c(=O)n(CCC#N)c2n1
inactive: Potency [1] > 11.4 µM | activity change, negative = inhibition [2] -13.4% | activity change, negative = inhibition [4] -10% | activity, negative = inhibition [5] 16.7% | Potency [6] > 9.22 µM | Potency [7] > 46 µM | Potency [8] | outcome [11]
active: Potency [3] 0.631 µM

O=c1c(-c2ccccc2)nc2cncnc2n1C1CC1
inactive: Potency [1] > 11.4 µM | activity change, negative = inhibition [2] -14.9% | activity change, negative = inhibition [4] 6.76% | activity, negative = inhibition [5] 8.37% | Potency [6] > 9.22 µM | Potency [7] > 46 µM | Potency [8] | outcome [11]
active: Potency [3] 2 µM

N#Cc1cccc(-c2nc3cnc(Nc4ccccc4)nc3n(C[C@H]3CCCO3)c2=O)c1
active: Potency [3] 2 µM
inactive: Potency [1] > 11.4 µM | activity change, negative = inhibition [2] -18.6% | activity change, negative = inhibition [4] -9.05% | activity, negative = inhibition [5] -7.94% | Potency [6] > 9.22 µM | Potency [7] > 46 µM | Potency [8] | Potency [9] | outcome [11]

FC(F)(F)c1ccccc1-c1cncnc1NCCc1cnc[nH]1
active: Potency [3] 6.31 µM
inactive: Potency [1] > 11.4 µM | activity change, negative = inhibition [2] -1.69% | activity change, negative = inhibition [4] -20% | activity, negative = inhibition [5] -1.23% | Potency [6] > 46 µM | Potency [7] > 46 µM | Potency [8] | Potency [9] | Potency [12] | outcome [13] | Potency [14] | outcome [11]

COc1ccc(-n2c(=O)c(C)nc3cnc(Nc4ccccc4)nc32)cc1
active: Potency [3] 5.01 µM
inactive: Potency [1] > 11.4 µM | activity change, negative = inhibition [2] -25% | activity change, negative = inhibition [4] 0.929% | activity, negative = inhibition [5] -5.94% | Potency [6] > 9.22 µM | Potency [7] > 46 µM | Potency [8] | Potency [9] | Potency [15] | outcome [11]

COc1ccc(Oc2ncc3nc(C)c(=O)n(C)c3n2)cc1
inactive: Potency [1] > 11.4 µM | activity change, negative = inhibition [2] 14.2% | activity change, negative = inhibition [4] -1.39% | activity, negative = inhibition [5] -6.21% | Potency [6] > 9.22 µM | Potency [7] > 46 µM | Potency [8] | Potency [9] | Potency [15] | outcome [11]
active: Potency [3] 12.6 µM

Cn1c(=O)c(CCc2ccccc2)nc2cncnc21
inactive: Potency [1] > 11.4 µM | activity change, negative = inhibition [2] -10.9% | activity change, negative = inhibition [4] -3.66% | activity, negative = inhibition [5] -13.2% | Potency [6] > 9.22 µM | Potency [7] > 46 µM | Potency [8] | Potency [9] | Potency [15] | outcome [11]
active: Potency [3] 7.94 µM

CN(Cc1ccco1)c1ccnc(-c2ccoc2)n1
active: Potency [3] 12.6 µM
inactive: Potency [1] > 11.4 µM | activity change, negative = inhibition [2] 12% | activity change, negative = inhibition [4] -2.04% | activity, negative = inhibition [5] -14.2% | Potency [6] > 46 µM | Potency [7] > 46 µM | Potency [8] | Potency [9] | Potency [12] | Potency [14] | outcome [11]

O=c1c(-c2ccccc2)nc2cncnc2n1Cc1ccccc1Cl
active: Potency [3] 2 µM
inactive: Potency [1] > 11.4 µM | activity change, negative = inhibition [2] 1.43% | activity change, negative = inhibition [4] -6.41% | activity, negative = inhibition [5] 5.03% | Potency [6] > 9.22 µM | Potency [7] > 46 µM | Potency [8] | outcome [11]

CN(C)C(=O)c1ccc(-c2cncnc2NCCN2CCOCC2)cc1
inactive: Potency [1] > 11.4 µM | activity change, negative = inhibition [2] -0.958% | Potency [3] | activity change, negative = inhibition [4] -6.2% | activity, negative = inhibition [5] 0.853% | Potency [6] > 46 µM | Potency [7] > 46 µM | Potency [8] | Potency [9] | Potency [15] | Potency [12] | outcome [13] | Potency [14] | outcome [11]

O=c1cnc2cnc(Oc3cccc(Cl)c3)nc2n1C1CC1
active: Potency [3] 2.51 µM | Potency [16] 6.31 µM
inactive: Potency [1] > 11.4 µM | activity change, negative = inhibition [2] -27.3% | activity change, negative = inhibition [4] 0.268% | activity, negative = inhibition [5] -9.7% | Potency [6] > 9.22 µM | Potency [7] > 46 µM | Potency [8] | Potency [9] | outcome [11]

COc1ccc(Oc2ncc3ncc(=O)n(Cc4cccs4)c3n2)cc1
active: Potency [3] 10 µM | Potency [10] 3.16 µM
inactive: Potency [1] > 11.4 µM | activity change, negative = inhibition [2] -29.2% | activity change, negative = inhibition [4] -6.6% | activity, negative = inhibition [5] -28.6% | Potency [6] > 9.22 µM | Potency [7] > 46 µM | Potency [8] | Potency [9] | Potency [15] | outcome [11]

COc1ccc(Oc2ncc3nc(-c4cccs4)c(=O)n(C)c3n2)cc1
inactive: Potency [1] > 11.4 µM | activity change, negative = inhibition [2] 18.3% | activity change, negative = inhibition [4] 28.2% | activity, negative = inhibition [5] 27.9% | Potency [6] > 9.22 µM | Potency [7] > 46 µM | Potency [8] | Potency [9] | Potency [15] | outcome [11]
active: Potency [3] 3.16 µM | Potency [16] 3.16 µM | Potency [10] 3.98 µM | Potency [17] 3.16 µM
